Most compounds without a hit are left out; they make up all but 2.9% or so of the library.
rCAG RNA binder = molecules binding r(CAG) RNA repeats; 1.3% of 370,000 active; r(CAG) RNA repeat, TO-PRO-1 dye displacement fluorescence; inhibition, % at 3 µM;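 active = inhibition above the plate cutoff, the mean of all test compounds on that plate plus 3 SD, cut at about 35% in these data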;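 also: 0% = DMSO alone and 100% = 100 µM mitoxantrone as full dye displacement; higher means more dye released from RNA so lower well fluorescence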
ZTA counter = blocks Epstein-Barr virus ZTA, an EBNA-1 counter-screen; inhibition, % at 11 µM; 0.15% of 320,000 active; ZTA-DNA binding, fluorescence polarization; in the data active = inhibition above about 33%
Target sequence (P03206 whole entry, looked up): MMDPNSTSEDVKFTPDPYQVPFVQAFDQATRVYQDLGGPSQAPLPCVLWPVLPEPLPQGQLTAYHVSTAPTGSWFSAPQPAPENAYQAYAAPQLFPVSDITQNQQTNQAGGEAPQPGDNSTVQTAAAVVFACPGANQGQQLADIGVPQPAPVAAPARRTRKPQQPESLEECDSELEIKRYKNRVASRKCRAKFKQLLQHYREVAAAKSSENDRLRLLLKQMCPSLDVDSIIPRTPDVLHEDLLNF
PAFAH1B2 FP inh = blocks human PAF acetylhydrolase 1b catalytic subunit 2. P68402. recombinant PAFAH1B2, FP-rhodamine activity probe, fluorescence polarization. inhibition, % at 3.39 µM. 1.2% of 340,000 active. AID 492953;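 active = inhibition above the mean of all tested compounds plus 3 SD, cut at about 24% in these data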;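 also: 0% = enzyme with DMSO and 100% = wells lacking PAFAH1B2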
Target sequence (P68402 whole entry, looked up): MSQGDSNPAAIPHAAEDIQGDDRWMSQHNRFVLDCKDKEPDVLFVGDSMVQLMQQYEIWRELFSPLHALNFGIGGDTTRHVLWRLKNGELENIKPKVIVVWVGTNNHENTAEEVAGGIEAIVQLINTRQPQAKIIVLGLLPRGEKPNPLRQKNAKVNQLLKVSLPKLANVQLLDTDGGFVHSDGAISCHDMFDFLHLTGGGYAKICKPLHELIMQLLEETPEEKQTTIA
PAFAH1B3 inh = PAFAH1B3 (human) inhibition; Q15102; recombinant PAFAH1B3, FP-rhodamine probe, fluorescence polarization; inhibition, % at 3.39 µM; 0.28% of 340,000 active;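 active = inhibition above the screen-wide average of all tested compounds plus 3 SD, cut at about 25% in these data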;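 also: 0% = enzyme with DMSO only and 100% = wells lacking PAFAH1B3 protein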
PAFAH2 inh = PAFAH2 (human) inhibition; Q99487; recombinant PAFAH2, FP-rhodamine activity probe, fluorescence polarization; inhibition, % at 3.39 µM; 0.99% of 340,000 active;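 active = inhibition above the mean over all tested compounds plus 3 SD, cut at about 30% in these data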;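 also: inhibitors block probe labeling of enzyme so polarization drops; 0% = enzyme with DMSO and 100% = wells lacking PAFAH2 protein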
EBNA-1 inh = blocks EBNA-1 binding to DNA; EBNA-1 DNA binding, fluorescence polarization; inhibition, % at 14.8 µM; 0.34% of 300,000 active; AID 1950; in the data active = inhibition above about 28%
PAFAH2 confirm = confirmation of human PAFAH2 inhibitors | inhibition, % at 3.39 µM | 65% of 2,300 active | recombinant PAFAH2, FP-rhodamine activity probe, fluorescence polarization | shares compounds with PAFAH2 inh;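 active = mean inhibition over three repeats above a set limit taken from the earlier primary screen, cut at about 30% in these data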;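 also: inhibitor blocks binding of rhodamine activity probe so polarization falls; 0% = enzyme with DMSO and 100% = wells lacking PAFAH2 protein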
Numbers without * were called inactive; nt = no result shown.

SMILES	rCAG RNA binder	ZTA counter	PAFAH1B2 FP inh	PAFAH1B3 inh	PAFAH2 inh	EBNA-1 inh	PAFAH2 confirm
CCN(CC)c1ccc(C(=O)OCC(=O)Nc2ccccc2-c2ccccc2)cc1	3	32	-4	5	77*	5	51*
CC1CCc2c(sc(NC(=O)COC(=O)C3CCCO3)c2C#N)C1 (stereo unspecified)	0	9	7	8	0	4	nt
CCCCNC(=O)COC(=O)c1ccc(C)c(NC(=O)c2ccco2)c1	-6	5	-2	1	50*	-7	45*
O=C(COC(=O)c1ccco1)Nc1cc(S(=O)(=O)N2CCCCC2)ccc1Cl	4	nt	3	5	55*	nt	46*
COc1ccc(NC(=O)COC(=O)C2CC3C=CC2C3)cc1 (stereo unspecified)	0	-2	1	3	13	-5	nt
O=C(N[C@H](C(=O)N1CCC[C@H]1C(=O)NC1CCCC1)c1ccccc1)C1CCCC1	-1	nt	nt	nt	nt	nt	nt
O=C1Nc2ccccc2-n2nnnc2C1N1CCN(c2ccc(C(F)(F)F)cn2)CC1 (stereo unspecified)	2	nt	nt	nt	nt	nt	nt
Nc1ncc(Br)cc1S(=O)(=O)NCCC(=O)Nc1cccc(Cl)c1	11	-11	4	3	1	-9	nt
CCCCCC(=O)Nc1nc(C)c(-c2csc(Nc3ccc(Cl)cc3)n2)s1	28	2	9	18	-8	5	nt
O=C(COC(=O)c1ccccc1SCC(=O)N1CCCC1)Nc1ccccc1	-2	-4	1	4	88*	-11	80*
CC1CC1C(=O)OCC(=O)Nc1cccc(Br)c1 (stereo unspecified)	-4	nt	3	1	88*	nt	85*
COc1ccccc1CNC(=O)C[C@H]1CC[C@H]2[C@H](COc3ccc(NS(=O)(=O)c4ccc(C)cc4)cc3C(=O)N2C)O1	8	nt	nt	nt	nt	nt	nt
Cc1ccc(-n2c(SCC(=O)Nc3ccc(S(=O)(=O)Nc4cc(C)nc(C)n4)cc3)nnc2-c2ccncc2)cc1	30	nt	nt	nt	nt	nt	nt
CCN(CC)S(=O)(=O)c1cccc(NC(=O)COC(=O)/C=C/c2ccco2)c1	3	-4	0	1	33*	-2	24
COc1ccc2oc(C(=O)OCC(=O)NC3CCCCC3)c(C)c2c1	-1	1	2	-5	64*	6	57*
COc1cc(OC)cc(-c2nc3ccccc3c(=O)o2)c1	6	-2	1	-1	55*	2	68*
O=C(NC1CCCC1)C1CCN(S(=O)(=O)c2ccc3[nH]c(=O)oc3c2)CC1	4	nt	nt	nt	nt	nt	nt
Cc1noc(NC(=O)c2ccc(F)cc2)c1C#N	-4	-7	0	-1	7	4	nt
O=C(OCC(=O)N1CCc2ccccc21)c1ccccc1[N+](=O)[O-]	4	-11	-2	-3	26	nt	nt
COc1ccc(S[C@]2(C(=O)N(C)C)CC(=O)N(c3ccc(Cl)cc3)[C@@H]2c2ccc(OC)cc2)cc1	4	nt	nt	nt	nt	nt	nt
C=CCn1c(C)cc(C(=O)COC(=O)/C=C/c2ccc(OC)cc2)c1C	-2	-8	4	5	62*	-5	57*
COc1ccc(C(=O)OCC(=O)N2CCc3ccccc3C2)cc1OC	0	nt	6	5	53*	nt	45*
Cc1ccc(C(=O)OCC(=O)NC2CCCCC2)o1	1	-12	4	5	68*	-6	46*
COc1cc(/C=C/C(=O)OCC(=O)Nc2ccc3c(c2)OCO3)ccc1O	18	nt	-1	3	82*	nt	74*
CC(C)C(=O)N(c1ccc2oc(=O)sc2c1)S(=O)(=O)c1cccs1	9	8	1	9	44*	8	42*
SMILES	rCAG RNA binder	ZTA counter	PAFAH1B2 FP inh	PAFAH1B3 inh	PAFAH2 inh	EBNA-1 inh	PAFAH2 confirm
NC(=O)Nc1ccc(C(=O)OCC(=O)c2c[nH]c3ccccc23)cc1	10	nt	1	11	36*	nt	30
O=C(c1ccccc1)n1ccc(-c2cccs2)n1	-1	-3	1	-2	43*	7	23
COC(=O)c1ccc2nc(-c3ccc(C)cc3)c(CC(C)(C)C)n2c1	0	nt	nt	nt	nt	nt	nt
COc1ccc(C(=O)NC(=S)NCc2cccnc2)cc1Cl	-1	8	6	-1	-4	5	nt
COc1ccc(-c2csc(N)n2)cc1	-2	-7	11	8	5	-9	nt
O=C(Cc1ccccc1)NNC1CC(=O)N(c2ccc(Cl)cc2)C1=O (stereo unspecified)	4	-7	5	8	6	8	nt
Cc1ccccc1NS(=O)(=O)c1cccc(C(=O)Nc2cccc(C(=O)O)c2)c1	13	10	4	1	1	-5	nt
Cc1noc(C)c1COc1ccc(C(=O)OCC(=O)NC2CCCCC2C)cc1 (stereo unspecified)	3	1	4	1	77*	-5	82*
O=C(COC(=O)c1ccc(F)c(S(=O)(=O)N2CCOCC2)c1)NCc1ccc(F)cc1	0	nt	2	11	33*	nt	25
Cc1occc1C(=O)Nc1nnc(C(F)(F)F)s1	2	1	-3	-3	-6	-6	nt
N/C(Cc1ccc(Cl)cc1)=N\OC(=O)C1CCCCC1	-6	-1	3	11	40*	9	42*
N#CCC(=O)Nc1ccc(C(=O)OCC(=O)NC2CCCc3ccccc32)cc1 (stereo unspecified)	20	nt	-6	-3	43*	nt	38*
COc1ccc(/C=C/C(=O)OCC(=O)NC(=O)NC(C)(C)C)cc1	-7	-7	8	2	38*	3	20
Nc1ccc2c(c1)C(=NO)c1ccccc1-2	5	nt	0	10	4	nt	nt
CC1CCN(S(=O)(=O)c2ccc(NC(=O)C3CCCCC3C(=O)O)cc2)CC1 (stereo unspecified)	nt	nt	6	3	6	nt	nt
Cc1ccc(CN2CCCCC(NC(=O)c3c(F)cccc3F)C2=O)cc1 (stereo unspecified)	2	nt	nt	nt	nt	nt	nt

Screens: PubChem BioAssay, The Scripps Research Institute Molecular Screening Center
